From PubChem
BH1578 lux ind: quorum light induction in luxS cqsA deficient V. cholerae; 350,000 tested, 0.16% active; activation, % at 18.7 µM; V. cholerae BH1578 lux reporter, luminescence, 6 h; AID 588436; in the data active = activation mostly above about 9.7%, no sharp cut-off
RN4220 kill: S. aureus RN4220 growth inhibition; OD600, 16 h; inhibition, % (test concentration not listed); 330,000 tested, 0.33% active; AID 1259311; in the data active = inhibition above about 85%;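 also: plate controls were untreated cells for no effect and reference antibiotic for full effect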
Sa ugtP lethal: compounds lethal to S. aureus RN4220 ugtP deletion mutant; OD600 growth, 16 h; growth inhibition, % (no concentration beside the values); 330,000 tested, 0.54% active; AID 1259309; in the data active = growth inhibition above about 68%;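 also: plate controls were untreated wells for no effect and antibiotic for full effect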
PfHsp40 yeast: compounds rescuing yeast from Plasmodium falciparum HSP40 toxicity | S. cerevisiae expressing PfHsp40, growth rescue, ATP luminescence | 340,000 tested, 0.68% active | growth rescue, % at 12.5 µM | AID 504582; in the data active = growth rescue above about 28%, passing the limit was not always enough;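 also: yeast W303a lacking pdr1 and pdr3 grown in galactose medium; growth measured after three days at 30 °C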
CCHF vOTU inh: blocks the CCHF virus ovarian tumor domain protease; inhibition, % at 11.5 µM; CCHFV vOTU protease, Pep-AMC fluorescence; 370,000 tested, 0.55% active; in the data active = inhibition above about 30%; also: 0% = vehicle wells with enzyme and 100% = no enzyme wells
Mtb hypoxia inh: Mtb hypoxia fluorescent reporter inhibition; M. tuberculosis hypoxia-regulated fluorescent reporter, fluorescence; fluorescence inhibition, % (test concentration not listed); 300,000 tested, 0.1% active; AID 1159583; in the data active = fluorescence inhibition mostly above about 23%, no sharp cut-off; inactive = mostly below about 17%
Starred values were filed as active, the others as inactive. Most compounds without a hit are left out; they make up all but 1.7% or so of the library.

For CC(=NOCC(=O)Nc1c(C)cc(C)cc1C)c1ccc2c(c1)OCCO2 the results were RN4220 kill 0, Sa ugtP lethal 5 and Mtb hypoxia inh 8.
`CCOC(=O)C(=NNc1ccccc1)c1csc(Nc2ccccc2)n1` gave RN4220 kill 92*, Sa ugtP lethal 93* and Mtb hypoxia inh -1.
Screening Cc1cc(N2C(=O)C(O)=C(C(=O)c3ccco3)C2c2cccc(Cl)c2)no1 (stereo not given) returned BH1578 lux ind -2, RN4220 kill 96*, Sa ugtP lethal 92*, PfHsp40 yeast 1, CCHF vOTU inh 12 and Mtb hypoxia inh -8.
`O=c1[nH]sc2cc(F)ccc12` gave BH1578 lux ind 2, RN4220 kill 98*, Sa ugtP lethal 87*, PfHsp40 yeast 1, CCHF vOTU inh -3 and Mtb hypoxia inh 4.
For O=C(NN=Cc1ccc[nH]1)C1COc2ccccc2O1 (stereo not given) the results were RN4220 kill 4, Sa ugtP lethal -2 and Mtb hypoxia inh 12.
Screening COc1ccc(Cc2cc(NCc3ccccc3)c3ncn(C(C)C)c3c2)cc1 returned BH1578 lux ind inactive, RN4220 kill -2, Sa ugtP lethal 9, PfHsp40 yeast 0, CCHF vOTU inh 5 and Mtb hypoxia inh 8.
`Cc1ccc(NC(=O)NNC(=O)c2cc3ccccc3cc2O)cc1` gave BH1578 lux ind -2, RN4220 kill 5, Sa ugtP lethal 1, PfHsp40 yeast 70*, CCHF vOTU inh 4 and Mtb hypoxia inh 9.
CC(O)C(C(=O)N1CCN(C(=O)OC(C)(C)C)CC1)n1cc(CCCCNC(=O)OC(C)(C)C)nn1 (stereo not given) was read as RN4220 kill 2, Sa ugtP lethal 0 and Mtb hypoxia inh 3.
`O=C(NN=Cc1cccs1)C(=O)Nc1cccc(Cl)c1` gave RN4220 kill -4, Sa ugtP lethal -7 and Mtb hypoxia inh -8.
For CCc1cccc2c(C(=O)COC(=O)c3ccc([N+](=O)[O-])s3)c[nH]c12 the results were BH1578 lux ind -1, RN4220 kill 100*, Sa ugtP lethal 101*, PfHsp40 yeast 37*, CCHF vOTU inh 5 and Mtb hypoxia inh 8.
O=C(Cc1n[nH]c(=O)c2ccccc12)OCC(=O)c1ccc2c(c1)OCCO2 was read as BH1578 lux ind 0, RN4220 kill -1, Sa ugtP lethal -3, PfHsp40 yeast 96*, CCHF vOTU inh -4 and Mtb hypoxia inh 2.
Screening CC(C)[C@@H]1CC[C@@H](C)C[C@H]1OC(=O)C[n+]1cc(-c2ccc(Cl)cc2)n2c1CCCCC2 returned BH1578 lux ind -1, RN4220 kill 101*, Sa ugtP lethal 100*, PfHsp40 yeast 1 and CCHF vOTU inh 27.
For CC(NC(=O)c1nc[nH]c1C(=O)NCC(=O)OCc1ccccc1)C(=O)OCc1ccccc1 (stereo not given) the results were RN4220 kill 8, Sa ugtP lethal -7 and Mtb hypoxia inh 4.
NC(N)=NS(=O)(=O)c1ccc(NC(=S)NC(=O)/C=C/c2cccs2)cc1 was read as BH1578 lux ind 0, RN4220 kill 3, Sa ugtP lethal 85*, PfHsp40 yeast -1, CCHF vOTU inh 24 and Mtb hypoxia inh 10.
`Cc1c(C(=O)O)cccc1-c1ccc(/C=N/Nc2ccc(Br)cc2)o1` gave BH1578 lux ind 3, PfHsp40 yeast 355* and CCHF vOTU inh 11.
CN1C(=O)CSC1=NNC(=O)COc1cccc2cccnc12 was read as RN4220 kill -1, Sa ugtP lethal 1 and Mtb hypoxia inh 4.
For C=C1c2cccc(O)c2C(=O)C2C(=O)[C@]3(O)C(=O)C(C(N)=O)C(=O)C(N(C)C)C3C(O)C12 (stereo not given in full) the results were RN4220 kill 100* and Sa ugtP lethal 89.
Cc1ccc(N=c2oc3cc(O)ccc3cc2C(N)=O)cc1 was read as BH1578 lux ind inactive, RN4220 kill 11, Sa ugtP lethal -25, PfHsp40 yeast 33*, CCHF vOTU inh -139 and Mtb hypoxia inh -93.
`CSCCC(NC(=O)COc1ccccc1)C(=O)N(C)Cc1c(F)cccc1Cl` (stereo not given) gave BH1578 lux ind inactive and CCHF vOTU inh 5.
